# proKLK7 act: proKLK7 zymogen activators, primary screen, biochemical, fluorescence intensity; activation, % at 7 µM; AID 652039, 2013; purified proKLK7, EDANS-DABCYL substrate fluorescence; 100% is mature enzyme control, 0% vehicle; 370,000 tested, 0.9% active; Kallikrein-7 (Homo sapiens), P49862;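 active = activation above the mean of all tested compounds plus 3 SD, computed per campaign excluding outliers beyond control limits, cut at about 13% in these data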
# FAS-TE inh: FAS thioesterase domain inhibitors, primary screen, biochemical, fluorescence intensity, uHTS; Fatty acid synthase (Homo sapiens), P49327; recombinant FAS-TE, OMFH fluorogenic substrate, fluorescence endpoint; inhibition, % at 15 µM; 360,000 tested, 0.67% active; AID 602261, 2012;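 active = compounds whose normalised, plate-corrected inhibition of enzyme fluorescence in the single-dose primary screen is 50% or more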;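 note: 0% = DMSO with enzyme and 100% = substrate without enzyme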
# ADAM17 inh: ADAM17 inhibitors, primary screen, biochemical, QFRET | Disintegrin and metalloproteinase domain-containing protein 17 (Homo sapiens), P78536 | recombinant ADAM17, EDANS/DABCYL FRET peptide cleavage | inhibition, % at 6.95 µM | 370,000 tested, 0.83% active;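 active = inhibition above the mean of compounds lying between control limits plus 3 SD, set per campaign, cut at about 8.5% in these data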;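 note: 0% = DMSO-only wells as the low control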
# NR3A LBD binder: binders of NR3A ligand-binding domain, primary screen, biophysical, differential scanning fluorimetry, uHTS; Glutamate receptor ionotropic, NMDA 3A (GRIN3A) ligand-binding domain; NR3A LBD differential scanning fluorimetry, Tm shift; 0% = protein alone, 100% = glycine-bound protein; Tm shift relative to glycine control, % at 25 µM; 340,000 tested, 2.5% active; AID 1259313, 2017;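 active = melting temperature shift of at least 10% of the positive control shift, at one fixed dose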
# ADAM10 inh: human ADAM10 inhibitors, primary screen, biochemical, QFRET, HTS | Disintegrin and metalloproteinase domain-containing protein 10 (Homo sapiens), O14672 | inhibition, % at 7 µM | recombinant ADAM10, EDANS/DABCYL FRET peptide cleavage, 3 h | 370,000 tested, 0.62% active;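 active = inhibition above a per-campaign cutoff equal to the mean of compounds falling between control-based bounds plus 3 SD, cut at about 20% in these data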;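 note: 0% = DMSO wells while the 100% control is not disclosed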
# Target sequence (O14672 214-748 limits assumed): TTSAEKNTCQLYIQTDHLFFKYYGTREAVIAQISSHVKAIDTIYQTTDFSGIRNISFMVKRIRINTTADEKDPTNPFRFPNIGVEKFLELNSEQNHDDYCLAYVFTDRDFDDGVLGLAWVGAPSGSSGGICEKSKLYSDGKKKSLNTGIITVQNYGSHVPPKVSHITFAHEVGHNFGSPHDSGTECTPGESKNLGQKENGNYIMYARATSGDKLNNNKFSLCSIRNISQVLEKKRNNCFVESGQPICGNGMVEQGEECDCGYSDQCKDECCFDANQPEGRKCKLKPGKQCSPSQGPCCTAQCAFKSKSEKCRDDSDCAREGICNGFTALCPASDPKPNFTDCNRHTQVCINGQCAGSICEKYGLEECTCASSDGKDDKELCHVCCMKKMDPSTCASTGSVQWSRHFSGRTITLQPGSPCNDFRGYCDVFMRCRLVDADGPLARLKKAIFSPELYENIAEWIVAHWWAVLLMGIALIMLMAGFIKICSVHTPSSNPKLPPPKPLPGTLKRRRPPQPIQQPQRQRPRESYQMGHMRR
# Starred values were filed as active, the others as inactive; i = inactive; · = no result given. Hits are enriched below; roughly 4.6% of the tested compounds scored in any of these assays.
SMILES,proKLK7 act,FAS-TE inh,ADAM17 inh,NR3A LBD binder,ADAM10 inh
Cc1ccc(C(=O)NC(=S)Nc2ccc(NC(=O)c3cccs3)cc2)cc1[N+](=O)[O-],0.2,-2.8,2.2,30.7*,2.7
CCCCNC(=O)C1=C(N)C(C(=O)Nc2ccc(C)c(S(=O)(=O)N3CCCCC3)c2)SC1=Nc1ccc(C)cc1C (stereo unspecified),-0.6,10.5,15.8*,24.1*,39.9*
Cc1cc(N2CCC(C)CC2)n2ncc(-c3ccccc3)c2n1,-1.0,27.0,-31.8,12.8*,-107.5
O=[N+]([O-])c1cccc(-c2nc3ccc([N+](=O)[O-])cc3[nH]2)c1,-0.4,28.0,-2.0,-2.1,2.1
C[C@H](CO)N1C[C@H](C)[C@@H](CN(C)C(=O)Nc2ccc(C(F)(F)F)cc2)Oc2c(NC(=O)NC3CCCCC3)cccc2C1=O,0.6,47.0,4.7,1.4,8.6
CC(C)n1nnnc1C1(C)CN(S(C)(=O)=O)CC(=O)N1Cc1cccc(C(F)(F)F)c1 (stereo unspecified),-0.7,·,0.0,·,2.9
COC(=O)c1ccc(Cn2ccc3ccc(-c4ccc5ccn(C(=O)c6cccc(OC)c6)c5c4)cc32)cc1,-9.9,·,-2.0,·,-15.1
Cc1c(C(=O)N/N=C/c2ccc(Cl)cc2)[nH]c2ccc(Cl)cc12,-0.4,10.5,5.9,25.8*,-4.5
COc1ccc(NC(=O)C2(C)Cc3c(-c4ccccc4)ccnc3O2)cn1 (stereo unspecified),0.3,-9.4,-5.0,·,-7.6
Oc1ccc(-c2csc(-c3c[nH]c4ccccc34)n2)c(O)c1,-0.5,16.2,5.8,34.4*,0.4
Cc1cc(NCCN2CCOCC2)n2ncc(-c3ccccc3)c2n1,-0.2,-6.6,-3.6,12.8*,-11.0
S=C(NCCSCc1ccc(Cl)cc1)Nc1ccccc1,-0.8,21.2,2.0,11.5*,4.2
CCOc1ccc(S(=O)(=O)N2CCC(C(=O)N3CCc4ccccc4C3)CC2)cc1,0.2,17.1,-2.3,20.4*,3.3
CCOc1ccc2nc(NS(=O)(=O)c3ccc4c(c3)n(C)c(=O)n4C)sc2c1,-0.1,3.0,-2.4,29.0*,-2.1
CC(c1cc(F)ccc1O)c1c[nH]c2ccccc12 (stereo unspecified),0.0,·,0.9,·,1.8
CC(C)N1CCCCC(NC(=O)c2cccs2)C1=O (stereo unspecified),-0.4,·,-8.8,·,-10.8
CCCCCCCCNC(=O)C1CSCCS(=O)(=O)N1Cc1ccccc1 (stereo unspecified),0.6,·,-2.3,·,-4.3
COc1ccc2[nH]c3c(c2c1)CCN1C(=O)C(CC(=O)NCCCn2ccnc2)C[C@H](C(=O)N2CCOCC2)[C@@]31CCC1CCCC1 (stereo partly specified),0.5,33.9,-1.7,-2.7,-8.3
COC(=O)[C@]12C[C@H](CC(=O)NCCCN3CCCC3=O)C(=O)N(Cc3ccccc3)C1=C[C@H](C1CCCC1)O[C@@H]2C,-0.2,·,1.7,·,-0.7
CCc1cc2c(=O)n(CC(C)C)cnc2s1,0.0,-7.2,-1.8,18.0*,-8.2
COC(=O)[C@]12C[C@H](CC(=O)N3CCCCC3)C(=O)N(Cc3cccc4ccccc34)C1=C[C@H](C(C)(C)C)O[C@@H]2C,0.2,·,4.0,·,6.9
COc1cccc(Nc2nc3ccc(OC)cc3s2)c1,-0.2,19.7,1.5,28.6*,6.1
CCC[C@H]1[C@@H](OC(=O)N2CCOCC2)CC[C@@]23CCCN2C(=O)CCC[C@@H]13,·,·,-2.0,·,-14.1
Cc1ccc(C)c(N2CCN(C(=O)CCc3nc(-c4ccc(Br)cc4)no3)CC2)c1,-0.6,12.8,-1.1,17.2*,0.5
CCOc1cccc2sc(Nc3nc4ccc(NC(C)=O)cc4s3)nc12,-44.9,-7.0,-108.7,26.1*,-331.8
SMILES,proKLK7 act,FAS-TE inh,ADAM17 inh,NR3A LBD binder,ADAM10 inh
CCN(CC)S(=O)(=O)c1ccc(C(=O)NCCOC(=O)c2ccc(F)cc2F)cc1,-0.4,1.5,0.8,19.0*,0.6
CC(=O)Nc1nc2cc([N+](=O)[O-])ccc2s1,0.2,-0.7,-1.4,-0.4,3.8
CCc1ccc(NC(=O)C(=O)NNC(=O)c2cccc(OC)c2)cc1,-0.3,-2.0,1.4,-32.4,14.1
Cc1ccc(N2C(=O)[C@@H]3[C@H](C2=O)[C@H]2C=CC=NN2[C@@H]3C(=O)Nc2ccc(Cl)cc2)cc1,0.3,-6.7,4.7,-1.8,-19.8
N#CCC(=O)Nc1ccc(C(=O)OC(C(=O)Nc2ccc([N+](=O)[O-])cc2Br)c2ccccc2)cc1 (stereo unspecified),-0.5,33.3,3.7,12.0*,5.8
Cc1ccc(OCc2nnc(SCC(=O)Nc3ccc4c(c3)OCO4)n2Cc2ccco2)cc1,0.5,·,4.0,·,6.9
Clc1ccccc1-c1nn2c(-c3cc(-c4ccccc4)n[nH]3)nnc2s1,0.4,·,2.4,·,0.9
O=C(OC12CCCN(C1)/C(=C/c1cccc(Cl)c1)C2)c1ccc(Cl)cc1 (stereo unspecified),0.5,·,3.3,·,3.5
O=C(Cc1c(F)c(F)c(F)c(F)c1F)Nc1nc(-c2ccccc2)cs1,-0.5,22.8,0.3,11.8*,2.1
Cc1cc(Cl)ccc1OCC(=O)N/N=C/c1ccc[nH]1,·,·,-0.3,·,3.9
CCOC(=O)COc1ccc2c(=O)c(-c3ccccc3)coc2c1,0.2,11.6,-1.1,-0.2,2.6
